What all share (assay): HT-SELEX; 20 mM HEPES pH 7, 140 mM KCl, 5 mM NaCl, 1 mM K2HPO4, 2 mM MgSO4, 100 uM EGTA, ZnSO4, 0.1% Tween20; room temperature, 1 h; high values mean tight binding
Conditions in all cases: protein: ivt; tags: eGFP (N-terminal); dsDNA, one strand shown

One assay has as its target ZNF721 full-length (Homo sapiens, UniProt Q8TF20-2 1-923). The procedure, abridged:
(§1)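 In HEPES/KCl low-stringency buffer with Tween20, a bead-immobilised tagged transcription factor (full-length or DNA-binding-domain fragment, from HEK293 lysate or cell-free extract) was incubated with a randomized 40-base DNA library for 1 h at room temperature. DNA retained after washing was heat-eluted, amplified by PCR over successive cycles and Illumina-sequenced, giving ~3 million 60 bp reads per sample. The reported binding signal, a relative k-mer count in those selected reads, rises with tighter binding.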

The next assay has as its target ZNF721 DBD1 (Homo sapiens, UniProt Q8TF20-2 29-461). The procedure, abridged: as §1
The next assay deals with ZNF721 DBD2 (Homo sapiens, UniProt Q8TF20-2 395-923). The procedure, abridged:
as §1

The record followed here is publication PMC13541613, “GHT-SELEX demonstrates unexpectedly high intrinsic sequence specificity and complex DNA binding of many human transcription factors”.

Chain of ZNF721 full-length (Q8TF20 other isoform, or with tags, fused parts or gaps): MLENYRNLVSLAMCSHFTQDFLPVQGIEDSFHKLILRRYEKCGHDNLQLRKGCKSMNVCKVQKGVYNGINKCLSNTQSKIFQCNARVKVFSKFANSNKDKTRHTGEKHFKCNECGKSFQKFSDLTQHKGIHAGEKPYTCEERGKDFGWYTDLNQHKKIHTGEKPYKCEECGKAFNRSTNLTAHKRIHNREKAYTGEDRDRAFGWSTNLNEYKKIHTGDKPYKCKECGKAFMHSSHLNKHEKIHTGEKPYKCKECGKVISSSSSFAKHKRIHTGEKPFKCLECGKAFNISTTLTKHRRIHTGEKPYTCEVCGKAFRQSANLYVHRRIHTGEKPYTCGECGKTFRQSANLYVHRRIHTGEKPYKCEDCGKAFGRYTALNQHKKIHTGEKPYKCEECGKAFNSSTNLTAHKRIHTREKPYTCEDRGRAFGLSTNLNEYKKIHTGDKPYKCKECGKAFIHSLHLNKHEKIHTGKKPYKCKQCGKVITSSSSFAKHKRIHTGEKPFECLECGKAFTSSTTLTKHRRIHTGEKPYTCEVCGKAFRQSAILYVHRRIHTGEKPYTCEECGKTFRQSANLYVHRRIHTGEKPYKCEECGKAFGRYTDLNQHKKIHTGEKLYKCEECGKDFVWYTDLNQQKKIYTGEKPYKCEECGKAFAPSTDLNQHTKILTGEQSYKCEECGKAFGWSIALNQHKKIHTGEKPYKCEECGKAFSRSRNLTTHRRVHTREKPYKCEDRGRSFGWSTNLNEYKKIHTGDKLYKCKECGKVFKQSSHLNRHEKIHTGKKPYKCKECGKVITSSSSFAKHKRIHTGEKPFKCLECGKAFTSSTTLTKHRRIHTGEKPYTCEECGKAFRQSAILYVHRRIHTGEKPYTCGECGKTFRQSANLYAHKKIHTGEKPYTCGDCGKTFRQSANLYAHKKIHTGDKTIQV
Chain of ZNF721 DBD1 (Q8TF20 17-449): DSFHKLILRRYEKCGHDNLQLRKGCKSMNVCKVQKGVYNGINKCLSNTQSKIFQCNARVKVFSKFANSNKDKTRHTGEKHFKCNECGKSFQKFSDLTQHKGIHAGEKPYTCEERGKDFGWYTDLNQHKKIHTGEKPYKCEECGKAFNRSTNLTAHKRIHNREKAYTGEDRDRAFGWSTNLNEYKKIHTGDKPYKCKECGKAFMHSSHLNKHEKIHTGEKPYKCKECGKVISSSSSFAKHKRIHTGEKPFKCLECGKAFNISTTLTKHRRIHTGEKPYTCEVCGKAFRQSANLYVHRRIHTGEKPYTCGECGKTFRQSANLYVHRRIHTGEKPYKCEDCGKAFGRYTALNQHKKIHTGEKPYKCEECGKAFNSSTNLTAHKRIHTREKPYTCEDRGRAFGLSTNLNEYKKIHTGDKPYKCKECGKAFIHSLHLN
Chain of ZNF721 DBD2 (Q8TF20 383-911): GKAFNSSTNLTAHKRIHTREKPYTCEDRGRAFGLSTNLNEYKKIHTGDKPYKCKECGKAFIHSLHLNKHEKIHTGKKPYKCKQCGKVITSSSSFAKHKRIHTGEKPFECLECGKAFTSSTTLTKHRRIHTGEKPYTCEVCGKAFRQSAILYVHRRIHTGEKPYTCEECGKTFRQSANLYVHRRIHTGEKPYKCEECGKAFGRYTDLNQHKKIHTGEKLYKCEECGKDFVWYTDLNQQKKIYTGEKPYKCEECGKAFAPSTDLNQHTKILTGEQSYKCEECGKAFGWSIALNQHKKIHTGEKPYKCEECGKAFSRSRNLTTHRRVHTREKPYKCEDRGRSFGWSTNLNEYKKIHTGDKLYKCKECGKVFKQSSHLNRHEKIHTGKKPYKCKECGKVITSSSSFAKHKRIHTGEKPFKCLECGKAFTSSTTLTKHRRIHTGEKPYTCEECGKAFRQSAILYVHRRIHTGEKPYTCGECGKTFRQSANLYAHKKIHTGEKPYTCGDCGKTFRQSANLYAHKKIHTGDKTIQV

CGCCACCCAC: the binding signal is 0.123 relative 10-mer count with ZNF721 full-length, 0.0056 relative 10-mer count with ZNF721 DBD1 and 0.00372 relative 10-mer count with ZNF721 DBD2.
For CCTCCCCTCC, in that order: 0.155 relative 10-mer count, 0.00812 relative 10-mer count and 0.0132 relative 10-mer count.
On the same counts, the results for ATGTGTATGA are 0.12 relative 10-mer count, 0.124 relative 10-mer count and 0.0018 relative 10-mer count.
On the same counts, the results for CCCAACCCAC are 0.149 relative 10-mer count, 0.0056 relative 10-mer count and 0.00515 relative 10-mer count.
Consider CACCCCCCTC, for which the binding signal stood at 0.127 relative 10-mer count in the assay with ZNF721 full-length, 0.00633 relative 10-mer count with ZNF721 DBD1 and 0.00479 relative 10-mer count with ZNF721 DBD2.
For CAAAAAGCAG, in that order: 0.159 relative 10-mer count, 0.00156 relative 10-mer count and 0.172 relative 10-mer count.
On the same counts, the results for CCCTCTCCCC are 0.11 relative 10-mer count, 0.00564 relative 10-mer count and 0.00228 relative 10-mer count.
On the same counts, the results for ACAAAAAAAC are 0.151 relative 10-mer count, 0.00188 relative 10-mer count and 0.0972 relative 10-mer count.
Take AAAAAAAAGG: the binding signal with ZNF721 full-length turned out to be 0.175 relative 10-mer count; in the assay with ZNF721 DBD1, 0.00477 relative 10-mer count; in the assay with ZNF721 DBD2, 0.12 relative 10-mer count.
On the same counts, the results for CCCTTCCCCC are 0.141 relative 10-mer count, 0.00633 relative 10-mer count and 0.003 relative 10-mer count.
For CAGCCCACCC, in that order: 0.151 relative 10-mer count, 0.00431 relative 10-mer count and 0.0841 relative 10-mer count.
Regarding AGGTGGGGGG, the binding signal was 0.157 relative 10-mer count in the assay with ZNF721 full-length, 0.0067 relative 10-mer count in the assay with ZNF721 DBD1 and 0.00527 relative 10-mer count with ZNF721 DBD2.
For GCCCCCCCCC, in that order: 0.112 relative 10-mer count, 0.00367 relative 10-mer count and 0.00276 relative 10-mer count.
On the same counts, the results for CCCACCGTCC are 0.105 relative 10-mer count, 0.00449 relative 10-mer count and 0.00395 relative 10-mer count.
On the same counts, the results for CACCACCGCC are 0.103 relative 10-mer count, 0.00454 relative 10-mer count and 0.00324 relative 10-mer count.
CACGCCCCCC: the binding signal came out at 0.123 relative 10-mer count in the assay with ZNF721 full-length, 0.00454 relative 10-mer count with ZNF721 DBD1 and 0.00635 relative 10-mer count in the assay with ZNF721 DBD2.
In the case of CCCACCCCAC, the binding signal is 0.354 relative 10-mer count with ZNF721 full-length, 0.0155 relative 10-mer count with ZNF721 DBD1 and 0.00863 relative 10-mer count with ZNF721 DBD2.
For CGCCCACCCA, in that order: 0.147 relative 10-mer count, 0.00449 relative 10-mer count and 0.00216 relative 10-mer count.
Turning to GCCCCCGCCC, the results for the binding signal in the assay with ZNF721 full-length, with ZNF721 DBD1 and with ZNF721 DBD2 were 0.146 relative 10-mer count, 0.00527 relative 10-mer count and 0.00132 relative 10-mer count, respectively.
